Screening data: PubChem BioAssay, several laboratories
LGR2 antag = inhibitors of bursicon-induced LGR2 CRE-luciferase signal, primary screen, cell-based, HEK293, CRE-luciferase reporter, bursicon stimulation | Drosophila bursicon receptor LGR2 (rickets) | bursicon-stimulated, 4 h | inhibition, % at 9.99 µM | 380,000 tested, 0.35% active | AID 720647, 2013;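 active means drop in luminescence signal, shown as inhibition above about 50% in the replicate tests, limit read from the data, passing the limit was not always enough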;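 further: agonist challenge used bursicon conditioned medium at about half maximal strength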
LMP1 NFkB inh = EBV LMP1-driven NF-kappaB luciferase reporter inhibitors, primary screen, cell-based, luminescence, single point; LMP1-induced NF-kappaB luciferase reporter cells; inhibition, % at 12.5 µM; 350,000 tested, 0.69% active; in the data active means inhibition above about 41%
EWS-Fli block = EWS/Fli-driven NR0B1 reporter inhibitors, primary screen, A673 cells, NR0B1 luciferase, luminescence, MLPCN library; viability-normalised; inhibition, % at 12.6 µM; 350,000 tested, 0.67% active; AID 651661, 2012;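 active means mean inhibition of at least 50% after viability correction, with every replicate also passing that limit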;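 further: firefly luciferase signal divided by Alamar Blue viability fluorescence both relative to DMSO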
TWEAK Fn14 block = inhibitors of TWEAK-Fn14 signaling, primary screen, luciferase reporter cells, uHTS; inhibition, % at 10 µM; TWEAK-stimulated Fn14 reporter cells, luciferase luminescence, 8 h; 360,000 tested, 2% active; in the data active means inhibition above about 50%
TROY NFkB inh = inhibitors of TROY-driven NF-kB signaling, primary screen, Q293 LMP1-TROYcd cells, NF-kB luciferase, uHTS | Q293 LMP1-TROYcd NF-kB luciferase reporter, 4 h | AID 1347056, 2019 | inhibition, % at 10 µM | 360,000 tested, 0.98% active;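 active means compounds whose plate-normalised and pattern-corrected inhibition of the luciferase reporter signal at the single screening dose is 50% or more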
PAX8 inh HTS = inhibitors of PAX8-driven TPO luciferase reporter, primary screen, RMG-I cells, single concentration. 360,000 tested, 1.2% active. inhibition, % at 12.6 µM. SteadyGlo, 24 h;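 active means mean replicate inhibition at least 60% with every replicate also reaching 60%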;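 further: luciferase light reporting Pax8 driven TPO promoter activity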
A number is an active result; 0 = inactive; ? = inconclusive; - = not tested or not shown. This is a sample that favours compounds with a hit; in the whole collection about 3.1% have one here.

SMILES	LGR2 antag	LMP1 NFkB inh	EWS-Fli block	TWEAK Fn14 block	TROY NFkB inh	PAX8 inh HTS
O=C(c1ccc(Cl)cc1)C(CN1CCCC1)c1ccccc1 (stereo not drawn)	0	46	65	58	0	0
C[C@H]1CN([C@@H](C)CO)S(=O)(=O)c2ccc(C#CC3CC3)cc2O[C@H]1CN(C)C(=O)c1ccccn1	0	-	0	-	-	-
O=C1c2ccccc2NC(c2cccc(O)c2)N1O (stereo not drawn)	0	0	0	0	82.8	0
COc1ccc2oc(C(=O)Nc3nnc(C)s3)c(C)c2c1	0	0	0	68	0	0
COc1ccc2c3c(n(C)c2c1)[C@H](CO)N(C(=O)Nc1ccc(F)cc1)CC31CCN(C)CC1	0	-	0	-	-	-
COc1cc(NC(=O)c2nccnc2N)cc(C(=O)Nc2cccc(C(F)(F)F)c2)c1	0	0	0	0	0	76
CO[C@H]1CN(C)C(=O)c2ccc(NS(=O)(=O)c3ccc(C)cc3)cc2OC[C@@H](C)N(C(=O)NC(C)C)C[C@@H]1C	0	-	0	-	-	-
Cc1ccc(NS(=O)(=O)c2ccc(NC(=O)C(C)Sc3ccc(Cl)cc3)cc2)c(C)c1 (stereo not drawn)	0	60	0	0	0	0
COc1ccc(OC)c(NC(=O)C2CCCN(S(=O)(=O)c3cccc4nonc34)C2)c1 (stereo not drawn)	0	0	0	0	0	-
CN(C)C(=O)C[C@H]1C[C@@H]2c3cc(NS(=O)(=O)c4ccc(F)cc4)ccc3O[C@@H]2[C@@H](CO)O1	0	-	0	-	-	0
C[C@H](CO)N1C[C@H](C)[C@@H](CN(C)CC2CC2)Oc2ccc(NC(=O)c3ccncc3)cc2CC1=O	0	-	0	-	-	0
CC(=O)/C(C(=N)N1CCN(c2cccc(Cl)c2)CC1)=C(\C)O	0	0	0	75	57	-
C=CC(=O)Nc1cccc(Oc2ncnc3[nH]cc(-c4cnc5ccccc5c4)c23)c1	-	0	0	65	53	0
O=C(Nc1nc(-c2ccc(S(=O)(=O)N3CCCC3)cc2)cs1)c1cccs1	-	0	-	55	53	-
CCCNC(=O)COC(=O)c1ccccc1C(=O)c1ccc(Cl)c([N+](=O)[O-])c1	106	48	55	99	67	0
O=C(CCCc1ccccc1)c1ccc2c(c1)OCCO2	101	61	86	102	88	-
COc1ccc(C(=O)N2CC3(C)CC2CC(C)(C)C3)cc1 (stereo not drawn)	-	0	-	0	66.0	0
Oc1ccc(C[C@H]2CNC(=S)N2CC2CCCN2C[C@H](Cc2ccc(O)cc2)N2C[C@H](Cc3ccccc3)N(CCc3ccccc3)C2=S)cc1 (stereo partly drawn)	0	0	0	55	0	?
CC(C)NC(=O)Nc1ccc2c(c1)CC(=O)N([C@@H](C)CO)C[C@H](C)[C@H](CN(C)Cc1ccc(C(=O)O)cc1)O2	0	-	0	-	-	0
c1ccc(Oc2cccc(CN3CCCCC3)c2)cc1	-	0	-	0	0	-
Oc1ccc(C[C@H]2CN([C@@H](Cc3ccccc3)CN3CCCC3CN3C(=S)NC[C@@H]3Cc3ccccc3)C(=S)N2CC2CCCCC2)cc1 (stereo partly drawn)	0	-	0	0	0	0
CC/C(=N\Nc1ccc([N+](=O)[O-])cc1[N+](=O)[O-])c1ccc(O)cc1	0	0	0	0	0	0
C[C@H](CO)N1C[C@H](C)[C@@H](CN(C)C)OCCCC[C@H](C)Oc2ccc(NS(=O)(=O)c3ccc(Cl)cc3)cc2C1=O	0	-	0	-	-	0
CC(=O)c1cccc(-c2ccnc3c2CC(C(=O)NCc2cccs2)O3)c1 (stereo not drawn)	0	-	73	0	0	?
Cc1cc(C)cc(OCC(=O)Nc2ccc(N3CCCCC3)cc2)c1	0	0	0	0	0	0
SMILES	LGR2 antag	LMP1 NFkB inh	EWS-Fli block	TWEAK Fn14 block	TROY NFkB inh	PAX8 inh HTS
C#CCN(C[C@@H]1[C@@H](OC(=O)NCc2ccco2)[C@@H](OC(=O)NCc2ccco2)Cn2c(=O)ccc(=O)n21)S(=O)(=O)c1ccc(C)cc1	?	0	0	0	0	73
CCOC(=O)N1CCN(C(=O)c2ccc(Cn3c(=S)[nH]c4ccc(Br)cc4c3=O)cc2)CC1	0	51	0	57	59	0
C[C@@H]1CCCCO[C@@H](CN(C)Cc2ccc(C(=O)O)cc2)[C@H](C)CN([C@H](C)CO)C(=O)c2cc(NS(=O)(=O)c3ccccc3)ccc2O1	0	-	0	-	-	0
CC1=NOC(=O)/C1=C\c1ccc(-c2cc(Cl)ccc2Cl)o1	-	0	-	101	0	-
CO[C@@H]1CC[C@@H]2CCOc3ccc(C#N)cc3C(=O)N(C)CCCC(=O)N(C)C[C@H]1O2	0	-	0	-	-	0
CC1CCCN(c2ncnc3c2cnn3-c2ccc(Cl)cc2)C1 (stereo not drawn)	97	60	86	104	89	76
